Data reported in PubChem BioAssay AID1634 (National Center for Advancing Translational Sciences (NCATS), 2009).
Among all 260,000 compounds or so, about 150 (0.058%) were called active. A call without a number means that no potency is given here. Calls come from the whole dose curve; as a rule, active = well fitted inhibition curve with a large enough effect; inconclusive = small, poorly fitted or top-dose-only effect; inactive = no such curve, though single readings can be large or run the other way. Many of the other results were omitted from the sample, so actives are more common in it than they were.

The molecules below were run against Pyruvate kinase PKM (Homo sapiens) (UniProt P14618) (assay: qHTS Assay for Inhibitors of Human Muscle isoform 2 Pyruvate Kinase). Conditions: purified PKM2, ATP generation, Kinase-Glo luminescence; series mostly up to 57.5 µM.
Experimental: NIH Chemical Genomics Center [NCGC] Matthew G. Vander Heiden, M.D., Ph.D. [Harvard Medical School, 77 Avenue Louis Pasteur, Boston, MA 02115] […] ATP generation was detected in a coupled reaction by luciferase-mediated luminescence, an ATP-dependent process. […] The enzyme was assayed at an intermediate level of activity to screen for both inhibitors and activators.
NCGC Assay Protocol Summary: Three uL of substrate mix (at r.t.) in assay buffer (50 mM Imidazole pH7.2, 50 mM KCl, 7 mM MgCl2, 0.01% Tween 20, 0.05% BSA) was dispensed into white solid bottom 1,536 well microtiter plates so that the final concentrations of substrates in the assay were 0.1 mM ADP and 0.5 mM PEP. 23 nL of compound were delivered by a pin tool and 1 uL of enzyme mix in assay buffer (4 degree Celsius) was added. Plates were incubated at room temperature for 1 hour. Two uL of detection mix (Kinase-Glo, Promega; at 4 degree Celsius protected from light) was added and luminescence read by a ViewLux (Perkin Elmer) at 5 second exposure/plate. Data were normalized to the uninhibited and AC100 inhibition (no enzyme). To monitor activation, the first column contained a titration of the activator, NCGC00031955-01 (16-point 1:2 dilutions in duplicate starting at 57 uM) and the first 16 rows of column 4 contained 57 uM of NCGC00031955-01.
Note: nearly all actives have a fitted effect of over 60% in size.
Potency is the fitted concentration of half-maximal effect.

Sequence of Pyruvate kinase PKM (Homo sapiens) (P14618 whole entry, looked up, canonical isoform): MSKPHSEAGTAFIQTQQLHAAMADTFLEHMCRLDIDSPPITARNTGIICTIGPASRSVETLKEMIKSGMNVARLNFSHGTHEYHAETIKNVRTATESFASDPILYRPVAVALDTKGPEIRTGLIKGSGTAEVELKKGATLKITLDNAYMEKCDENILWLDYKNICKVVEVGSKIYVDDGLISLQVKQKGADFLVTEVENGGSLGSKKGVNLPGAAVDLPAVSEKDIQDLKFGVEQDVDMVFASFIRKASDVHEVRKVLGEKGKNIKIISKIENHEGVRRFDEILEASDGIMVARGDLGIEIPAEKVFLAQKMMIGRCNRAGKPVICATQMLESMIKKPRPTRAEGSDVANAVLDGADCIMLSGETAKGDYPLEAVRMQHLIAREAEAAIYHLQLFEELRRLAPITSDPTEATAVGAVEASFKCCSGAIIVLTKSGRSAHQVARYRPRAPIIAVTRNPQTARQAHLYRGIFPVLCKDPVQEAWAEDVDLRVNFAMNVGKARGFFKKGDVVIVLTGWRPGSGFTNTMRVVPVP

SMILES	Potency
O=C(NCc1cccs1)C1CCN(S(=O)(=O)c2ccc(Cl)cc2)CC1	inactive
CS(=O)(=O)Nc1cccc(C2=NN(S(=O)(=O)c3ccccc3)C(c3cccs3)C2)c1 (stereo not given)	inactive
CCn1cc(C(=O)NCc2ccc3c(c2)OCO3)c2cc(OC)c(OC)cc2c1=O	inactive
COc1ccc(-c2cn3ccc(C)cc3n2)cc1	12.6 µM (active)
O=C(/C=C/c1ccc(Cl)cc1Cl)c1cccnc1	inactive
N#CCC(=O)N/N=C/c1cn(Cc2ccc3ccccc3c2)c2ccccc12	inactive
Cc1ccc(NS(=O)(=O)c2cc3c(cc2C)NC(=O)CO3)cc1	inactive
O=C(N/N=C/c1ccc(O)c(O)c1)C1c2ccccc2Oc2ccccc21	inactive
CN1CCN(c2ccc(S(=O)(=O)Nc3ccccc3)cc2[N+](=O)[O-])CC1	inactive
COc1ccc(-c2ccc(CCC(=O)O)n2NC(=O)c2ccc(C(C)(C)C)cc2)cc1	inactive
CCS(=O)(=O)Nc1ccc(C2=NN(C(C)=O)C(c3cccs3)C2)cc1 (stereo not given)	inactive
CC(C)(C)c1ccc(C(=O)NCCn2c(N)c(C#N)c3nc4ccccc4nc32)cc1	inactive
Cc1cc(C)c2nc(-c3ccco3)cc(C(=O)O)c2c1	inactive
Cn1c(-c2ccc(F)cc2)cnc1SCC(=O)NCc1ccco1	inactive
Nc1nnc(SCC(=O)NC2CCCc3ccccc32)s1 (stereo not given)	inactive
Cc1ccc(CNC(=O)C2CC(c3ccccc3[N+](=O)[O-])=NO2)o1 (stereo not given)	inactive
O=C(CCC(=O)n1ncc2ccccc21)NCc1ccccc1Cl	inactive
Cc1cccc(CSc2nc3c(c(=O)n2C)SCC3)c1	inactive
Brc1c(CSc2nncc3ccccc23)nc2ccccn12	inactive
O=C(CCSCCc1ccccn1)Nc1nccs1	inactive
Oc1ccccc1N1CCN(c2ncnc3sc(-c4ccccc4)cc23)CC1	inactive
Oc1ccccc1CNc1ncc(Br)cc1Br	inactive
COc1ccc(SC[C@H](Cc2ccccc2)N2CCN(CCc3ccccc3)CCC2=O)cc1	inactive
O=C(COc1ccccc1[N+](=O)[O-])N/N=C/c1ccc[nH]1	inactive

SMILES	Potency
CCCc1nc2ccccc2c(=O)n1/N=C/c1ccc(O)c(O)c1	inactive
COc1ccc(-n2c(SCC(=O)NCc3cccs3)nnc2-c2ccoc2C)cc1	inactive
COc1cccc(C(=O)NNS(=O)(=O)c2ccc(F)cc2)c1	inactive
Cn1c(=O)n(C)c2cc(NS(=O)(=O)c3ccc(F)cc3)ccc21	inactive
CC(C)Oc1ccc(CCC(=O)NNC(=S)NCc2ccccc2)cc1	inactive
COc1ccc(C(=O)CCc2ccccc2O)c(OC)c1	inactive
COc1ccc2[nH]c3c(=O)n(Cc4ccco4)cnc3c2c1	inactive
CCOc1cc(/C=N/O)ccc1OCc1ccccc1F	inactive
CNC(=O)COc1ccc(S(=O)(=O)Nc2ccccc2)cc1	inactive
Nc1nc(SCC(=O)N2CCN(S(=O)(=O)c3ccc(Cl)cc3)CC2)n[nH]1	inactive
Cn1ncc(N2CCN(S(=O)(=O)c3ccc(Br)cc3)CC2)c(Cl)c1=O	inactive
Cc1coc2c(O)cc3c(c12)OC1(N2CCCCC2)C(=O)NCCCC31 (stereo not given)	inactive
COc1ccccc1C(=O)NCc1nnc(SC(C)C(=O)Nc2nccs2)n1C (stereo not given)	inactive
Cc1ccc(NN=Nc2nc3c([nH]2)c(=O)n(C)c(=O)n3C)cc1	inactive
CC(C)(C)C1C/C(=C/c2ccco2)C(=O)/C(=C/c2ccco2)C1 (stereo not given)	inactive
Oc1ccc2nc(Cc3ccccc3)[nH]c2c1	inactive
CN(C)S(=O)(=O)c1cccc(-c2nn(-c3ccccc3)cc2/C=C2\SC(=S)N(CC(=O)O)C2=O)c1	inactive
Cc1nnc(SCC2=C(C(=O)O)N3C(=O)C(NC(=O)Cn4nc(C)c(Cl)c4C)C3SC2)s1 (stereo not given)	inactive
Fc1ccccc1CNC(=S)Nc1ccc(Cl)cc1	inactive
Cc1ccc(-c2nn(-c3ccccc3)cc2CN(Cc2ccccc2)C(=O)CCC(=O)O)o1	inactive
O=c1cc(Cn2nnc(-c3ccc(Cl)cc3)n2)nc2sccn12	inactive
CC1=C/C(=N\OS(=O)(=O)c2ccccc2)C=CC1=O	inactive
COc1cc(/C=N\Nc2nc(-c3cccs3)c(NC(C)=O)s2)ccc1O	inactive
C(=N\N1CCN(c2ccccn2)CC1)/C1=C(N2CCOCC2)C(=C/c2ccccc2)/CC1	inactive

SMILES	Potency
Cc1nc2nc(COc3ccccc3)[nH]n2c(=O)c1Cc1ccccc1	inactive
Cc1ccc(-n2nc(-c3ccco3)cc2C(=O)NCc2cccnc2)cc1	inactive
O=C(CSc1nnc(-c2ccc([N+](=O)[O-])cc2)o1)Nc1ccccn1	inactive
O=S(=O)(c1ccc(Br)cc1)n1ccc2ccccc21	inactive
N#Cc1nc(COc2ccc(Cl)cc2)oc1N1CCCC1	inactive
NC(=S)c1ccc(C(N)=S)o1	inactive
CC(=O)Nc1cccc(OCC(=O)/C=C2\N(C)c3ccccc3C2(C)C)c1	inactive
C=CCn1c(SCc2csc(C)n2)nc2scc(-c3ccc(C)o3)c2c1=O	inactive
COc1c(O)ccc2c1CN1CCc3cc4c(cc3C1C2)OCO4 (stereo not given)	inactive
O=c1cc(CO)oc(C(Nc2cccc(C(F)(F)F)c2)c2ccccn2)c1O (stereo not given)	inactive
O=C(Cc1cccs1)Nc1nnc(C2CC2)s1	inactive
Cc1ccc(NS(=O)(=O)c2ccc3c(c2)oc(=O)n3C)c(C)c1	inactive
COc1ccc2c(c1)C=CC1(O2)N(CCO)c2ccccc2C1(C)C (stereo not given)	inactive
O=c1ccc2cc(S(=O)(=O)Nc3ccccc3F)ccc2o1	inactive
Cc1ccc2nc(C)cc(N/N=C/c3ccc(F)cc3)c2c1	inactive
Cc1ccc(C(=O)Cn2cc([N+](=O)[O-])nc2C)cc1	inactive
Cc1cccc(C)c1NC1=NC(=S)N(c2ccc(N(C)C)cc2)C1(C)C	inactive
C/C=C\C=C\C(=O)N1CC2(CC(c3cccc(NC(=O)/C(C)=C\C)c3)=NO2)C[C@H]1C(N)=O (stereo not given in full)	inactive
N/C(=N\S(=O)(=O)c1cc(C(F)(F)F)cc(C(F)(F)F)c1)c1cccs1	inactive
COc1ccccc1-n1cnc2cc(NS(=O)(=O)c3ccccc3)ccc21	inactive
C=CC(=O)c1ccc2ccccc2c1	inactive
CCOc1ccc(S(=O)(=O)Nc2nc3cc(OC)ccc3s2)cc1	inactive
